Lamin A splicing: qHTS Assay for Modulators of Lamin A Splicing; hit rate 0.01% among 200,000; Potency, µM (top dose mostly 46.1 µM), without a hit: top-dose ratio change, negative = inhibition, most hits filed as inhibitors; HeLa LMNA splicing GFP/RFP minigene ratio, 48 h; active = well fitted inhibition curve with a large enough effect in the signal ratio, with a control signal flat, not every such curve was filed as active; inconclusive = small, poorly fitted or top-dose-only effect, or effect the other way, or a change in a side signal; the % refers to the signal ratio; also: % is scaled to controls: 0 for no effect and ±100 for the full control effect
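S3 HeLa cells stably expressing lamin A-EGFP splicing minigene plus DsRed2, 600 cells/well, 48 h compound exposure at 37C. Laser-scanning cytometry; analysed as GFP (500-530 nm)/RFP (575-640 nm) total intensity ratio; 0.5% DMSO vehicle.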
HTT cytoprotect: qHTS Multiplex Assay to Identify Dual Action Probes in a Cell Model of Huntington: Cytoprotection (ATP); PC12 HTT-Q103 induced, cytoprotection, ATP luminescence, 40 h; Potency, µM (doses to about 56.4 µM), for the others: cytoprotection (ATP increase), actives largely listed as activators; hit rate 0.14% among 230,000; active = well fitted curve in the direction sought with a large enough effect; inconclusive = small, poorly fitted or top-dose-only effect, or another doubt; inactive = no such curve, though single readings can be large; an effect the other way counts as inactive or inconclusive; also: % of control where 0% means no effect; nearly all actives have a fitted effect of over 45% in size
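Cells were plated at 1500 per well in phenol red-free DMEM with 5% equine and 5% calf serum. Tebufenozide (100 nM final) and compounds were added, then ATPlite reagent, and luminescence was read.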
ALDH1A1 inh: qHTS Assay for Inhibitors of Aldehyde Dehydrogenase 1 (ALDH1A1) | Aldehyde dehydrogenase 1A1 (Homo sapiens), P00352 | hit rate 7.3% among 220,000 | Potency, µM (top dose mostly 75.3 µM), for inactives: at the highest dose activity, negative = inhibition, most hits filed as inhibitors | Purified ALDH1A1, NADH fluorescence, propionaldehyde substrate;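 also: plate controls were no enzyme wells and a reference inhibitor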
Target sequence (P00352 whole entry, looked up): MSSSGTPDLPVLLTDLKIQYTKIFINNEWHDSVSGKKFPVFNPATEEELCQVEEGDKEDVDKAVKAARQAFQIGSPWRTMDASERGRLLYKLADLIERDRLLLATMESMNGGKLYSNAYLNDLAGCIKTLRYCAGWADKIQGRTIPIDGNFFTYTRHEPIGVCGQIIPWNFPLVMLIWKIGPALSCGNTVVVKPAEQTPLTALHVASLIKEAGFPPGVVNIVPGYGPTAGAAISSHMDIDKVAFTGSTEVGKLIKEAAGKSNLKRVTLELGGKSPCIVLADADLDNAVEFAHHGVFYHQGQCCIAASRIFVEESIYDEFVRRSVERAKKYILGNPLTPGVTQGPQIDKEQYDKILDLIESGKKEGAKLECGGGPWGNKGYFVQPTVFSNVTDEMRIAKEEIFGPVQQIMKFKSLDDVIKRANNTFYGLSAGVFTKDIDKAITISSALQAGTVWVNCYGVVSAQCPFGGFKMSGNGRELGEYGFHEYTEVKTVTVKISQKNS
HPGD block: qHTS Assay for Inhibitors of HPGD (15-Hydroxyprostaglandin Dehydrogenase); hit rate 4.3% among 150,000; purified HPGD, NADH fluorescence kinetic, PGE2 substrate; 15-hydroxyprostaglandin dehydrogenase [NAD(+)] (Homo sapiens), P15428; Potency, µM, inactives show top-dose activity change, negative = inhibition, actives largely listed as inhibitors; AID 894, 2007; also: % is scaled to controls: 0 for no effect and ±100 for the full control effect
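NADH formation kinetics: reaction with 30 uM PGE2 and 1 mM NAD+ (final), 20 nM enzyme, Tris-HCl pH 8 with Tween 20, after 15 min compound preincubation at room temperature. Fluorescence change, last versus first of five reads.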
KDM4E inh: qHTS Assay for Inhibitors of Human Jumonji Domain Containing 2E (JMJD2E). Lysine-specific demethylase 4E (Homo sapiens), B2RXH2. hit rate 1.6% among 230,000. Potency, µM (highest dose often 57.1 µM), inactives show at the highest dose activity change, negative = inhibition, most hits filed as inhibitors. JMJD2E catalytic domain, FDH-coupled NADH fluorescence (FDH is formaldehyde dehydrogenase);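 also: 0% = wells with enzyme and -100% = buffer wells without enzyme; nearly all actives have a fitted effect of over 50% in size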
HttQ103 aggreg: qHTS Multiplex Assay to Identify Dual Action Probes in a Cell Model of Huntington: Aggregate Formation (GFP); Potency, µM (doses to about 46.1 µM), for inactives: top-dose activity change, negative = inhibition, actives largely listed as inhibitors; PC12 HttQ103-GFP aggregates, Acumen cytometry, 40 h; hit rate 1.1% among 220,000; active = well fitted curve in the direction sought with a large enough effect; inconclusive = small, poorly fitted or top-dose-only effect, or another doubt; inactive = no such curve, though single readings can be large; an effect the other way counts as inactive or inconclusive; also: % is scaled to controls: 0 for no effect and ±100 for the full control effect; nearly all actives have a fitted effect of over 60% in size
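PC12 cells stably carrying ecdysone-inducible HTT exon 1 Q103–GFP were induced with tebufenozide (100 nM final) and treated with library compounds in titration. GFP aggregates in lysates were counted by laser scanning cytometry.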
An asterisk follows results filed as active; ? = inconclusive; nt = not tested or not shown; [ ] = another dose, or the depositor's remark. Shown are actives, neighbours in structure and some others; about 9.2% of the full set was active somewhere. Unless noted, calls follow the shape of the dose curve; as a rule, active = well fitted inhibition curve with a large enough effect (not every such curve was filed as active); inconclusive = small, poorly fitted or top-dose-only effect, or another doubt; inactive = no such curve, though single readings can be large or run the other way. Potency is read from the fitted curve at half-maximal effect.

SMILES	Lamin A splicing	HTT cytoprotect	ALDH1A1 inh	HPGD block	KDM4E inh	HttQ103 aggreg
COc1cc(C(=S)N2CCCC2)cc(Cl)c1OCC(=O)Nc1ccc(C)cc1C	?	nt	2.5µM*	7.9µM*	6%	12%
CCN(CC)c1ccc(NC(=O)c2ccc(=O)[nH]c2)cc1S(=O)(=O)Nc1ccccc1OC	-13%[46 µM]	-58%	4µM*	nt	?	24%
COc1ccc(/C=c2\sc3nc(=O)c(C)nn3c2=O)c(OC)c1	-15%[46 µM]	-17%	22µM*	nt	-5%	16%
COc1ccc(CN(C)C(=O)c2cnc(OC)cc2C(F)(F)F)c(OC)c1	nt	1%[10 µM]	5%	nt	10%	9%[9.22 µM]
O=C(NNc1ccccc1[N+](=O)[O-])Nc1ccc(F)cc1	-17%	-9%[10 µM]	?	-2%	-3%	10%
C=CCN=C1NN=C(c2cc(C)n(CC=C)c2C)CS1	7%	-7%[10 µM]	?	-26%	-21%	-10%
C[C@]12CCC(=O)C=C1CCC1C2C(O)C[C@]2(C)C1CC[C@]2(O)C(=O)COC(=O)CCC(=O)O (some centres undefined)	nt	-5%	-8%	-11%	1%	nt
COc1ccc(S(=O)(=O)n2oc(=O)cc2-c2ccccc2)cc1	3%	5%	?	-14%	-4%	5%
CC(C)(C)c1ccc(C(=O)OCCNC(=O)c2c(Cl)nc3ccccn23)cc1	8%	-3%	?	11µM*	-6%	-25%
O=[N+]([O-])c1ccc(CSc2nnc(Cc3ccccc3)o2)cc1	nt	-5%[10 µM]	nt	nt	8%	-14%[9.22 µM]
COC(=O)c1ccc2c(=O)n(Cc3ccco3)c(SCC(=O)Nc3ccc(C)c(Cl)c3)nc2c1	15%	6%[10 µM]	?	-2%	-16%	4%
O=C(CN1CCN(C(=O)c2ccco2)CC1)Nc1ccc2c(c1)OCCO2	12%	-9%	13µM*	-9%	-1%	-4%
N=c1sccn1CC(=O)Nc1ccc([N+](=O)[O-])cc1Cl	nt	28%[10 µM]	nt	nt	-11%	12%[9.22 µM]
O=C1C2CCCCC2C(=O)N1Cc1ccccc1 (centres undefined)	18%[46 µM]	nt	?	nt	1%	nt
COCc1cc(C)nc(SCC(=O)Nc2ccccc2C)c1C#N	0%	-3%[10 µM]	2%	-19%	-5%	5%
CCCc1[nH]nc2c1C(c1cn[nH]c1-c1ccc(F)cc1)C(C#N)=C(N)O2 (centres undefined)	?	0%[1.9 µM]	?	-7%	6%	11µM*
COC(=O)c1ccc(C2Nc3cccc4cccc(c34)N2)cc1	nt	-35%	-3%	nt	8.9µM*	2%
CN(C)c1ccc(N=NS(=O)(=O)O)cc1	nt	3%	10µM*	-16%	nt	nt
CN1CCN(c2ncc3nc(-c4ccc(Cl)cc4)c(=O)n(Cc4ccc(F)cc4)c3n2)CC1	9%	-1%	?	nt	nt	nt
C[C@H](N)c1nnc(SCc2c(Cl)cccc2Cl)o1	-2%	-10%	-4%	32µM*	12%	-6%
Cc1ccc(C)n1-c1ccc(C(=O)NN)s1	-11%[46 µM]	15%[10 µM]	14µM*	nt	?	20%
O=C(Cc1cccs1)NCCCc1ccccc1	?	5%[10 µM]	11%	nt	6%	-2%[9.22 µM]
CCOC(=O)C(C)NC(=O)c1c2c(nc3ccccc13)C(=O)N(C1CCCCC1)C2 (centres undefined)	-9%[46 µM]	nt	nt	nt	nt	nt
O=C(CSc1n[nH]c(-c2ccccc2)n1)NCc1cccc(C(=O)O)c1	?	30%[10 µM]	0%	nt	1%	8%[9.22 µM]
O=c1oc2ccccc2cc1-c1ccc(O)cc1	-6%	nt	?	?	-1%	-8%
CCCN(CCC)CCc1cccc2c1CC(=O)N2	?	11%	10%	-10%	?	-6%
CCCn1c2c(c(O)c(C(=O)NCCCN(CC)CC)c1=O)CCCC2	-19%	12%[10 µM]	28µM*	-13%	?	2%
NCCSS(=O)(=O)CCN	nt	10%[10 µM]	?	?	nt	nt

Screening data deposited in PubChem BioAssay by National Center for Advancing Translational Sciences (NCATS).
